Data from PubChem BioAssay (NCI).
About 79,000 compounds went through this panel and 15% of them were active in at least one assay; those are over-represented in the sample as a whole. Unmarked numbers belong to inactive results. The source made the active and inactive calls. Cut-off read from the data, not from the text of the source: active = growth inhibition above about 70%; inactive = the rest.

Columns and labels:
[1] = NCI Yeast Anticancer Drug Screen. Data for the rad52 strain (AID 147);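 note: 0% = growth of vehicle-treated control cultures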; conditions: S. cerevisiae rad52 mutant growth inhibition, stronger effect = higher value
Method in brief: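 DNA repair-defective yeast; compound exposure; growth scored against vehicle controls.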

[2] = NCI Yeast Anticancer Drug Screen. Data for the rad50EPP+ strain (AID 151);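 note: 0% = growth of vehicle-treated control cultures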; conditions: S. cerevisiae rad50 mutant strain, stronger effect = higher value
Method in brief: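 rad50EPP+ yeast treated with test compounds. Readout: growth vs vehicle control.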

[3] = NCI Yeast Anticancer Drug Screen. Data for the mgt1 strain (AID 153); conditions: S. cerevisiae mgt1 mutant growth inhibition, stronger effect = higher value
Method in brief: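 Growth inhibition relative to vehicle controls was scored for the mgt1 yeast strain after compound exposure.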

[4] = NCI Yeast Anticancer Drug Screen. Data for the rad50 strain (AID 155);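 note: 0% = growth of vehicle-only cultures of the same strain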; conditions: S. cerevisiae rad50 strain growth inhibition, stronger effect = higher value
Method in brief: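 Inhibition values express reduced yeast growth in compound-treated cultures relative to vehicle-treated controls.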

[5] = NCI Yeast Anticancer Drug Screen. Data for the mec2-1 strain (AID 157); conditions: S. cerevisiae mec2-1 strain, stronger effect = higher value
Method in brief: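 Growth inhibition is read against vehicle-treated controls after compound exposure of the mec2-1 yeast strain, which is defective in DNA damage repair or cell cycle control.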

[6] = NCI Yeast Anticancer Drug Screen. Data for the rad14 strain (AID 159);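 note: 0% = growth of vehicle-treated control cultures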; conditions: S. cerevisiae rad14 strain growth inhibition, stronger effect = higher value
Method in brief: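 A mutant yeast strain defective in DNA damage repair is treated with compound; inhibition of its growth is scored against untreated, vehicle-exposed cultures.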

[7] = NCI Yeast Anticancer Drug Screen. Data for the sgs1 mgt1 strain (AID 161);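 note: 0% = growth of cultures given vehicle only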; conditions: S. cerevisiae sgs1 mgt1 strain, stronger effect = higher value
Method in brief: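 Percent growth inhibition was derived by comparing compound-exposed mutant yeast with vehicle-exposed cultures. The strain carries alterations in DNA damage repair.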

[8] = NCI Yeast Anticancer Drug Screen. Data for the CLN2oe strain (AID 163);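 note: 0% = growth of vehicle-only control cultures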; conditions: S. cerevisiae CLN2oe strain, stronger effect = higher value
Method in brief: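 Compound-treated yeast; growth vs vehicle ctrl = % inhibition. Genetically altered strain (cell-cycle control).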

[9] = NCI Yeast Anticancer Drug Screen. Data for the cln2 rad14 strain (AID 165);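 note: 0% = growth equal to vehicle treated cultures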; conditions: S. cerevisiae cln2 rad14 strain, stronger effect = higher value
Method in brief: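 Growth inhibition, relative to vehicle-treated controls, is the read-out. The test organism is a yeast strain with defined genetic alterations, cln2 rad14.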

[10] = NCI Yeast Anticancer Drug Screen. Data for the bub3 strain (AID 167); conditions: S. cerevisiae bub3 mutant strain, stronger effect = higher value
Method in brief: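 Steps: expose the mutant yeast strain to compound; grow alongside vehicle-treated cultures; measure growth; express inhibition against the vehicle cultures.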

[11] = NCI Yeast Anticancer Drug Screen. Data for the wt2 strain (AID 169);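 note: 0% = growth of vehicle-treated yeast cultures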; conditions: S. cerevisiae wt2 strain growth inhibition, stronger effect = higher value
Method in brief: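 Compound exposure of yeast; growth compared with vehicle controls; inhibition reported.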

[12] = NCI Yeast Anticancer Drug Screen. Data for the mlh1 strain (AID 171);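 note: 0% = growth of vehicle-treated control cultures of the same strain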; conditions: S. cerevisiae mlh1 strain growth inhibition, stronger effect = higher value
Method in brief: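 Compounds are applied to a genetically altered yeast strain, and its growth is compared with that of vehicle-treated cultures to give percent inhibition.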

[13] = NCI Yeast Anticancer Drug Screen. Data for the sgs1 strain (AID 173);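 note: 0% = growth of vehicle-only control cultures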; conditions: S. cerevisiae sgs1 mutant, stronger effect = higher value
Method in brief: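 Compounds applied to genetically altered yeast; growth compared with vehicle-treated cultures to give % inhibition.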

[14] = NCI Yeast Anticancer Drug Screen. Data for the mlh1 rad18 strain (AID 175); conditions: S. cerevisiae mlh1 rad18 strain growth inhibition, stronger effect = higher value
Method in brief: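 Cells of a genetically altered yeast strain, deficient in DNA damage repair, were treated with compound. Their growth was then compared with that of vehicle-treated cultures to give inhibition.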

[15] = NCI Yeast Anticancer Drug Screen. Data for the rad18 strain (AID 177); conditions: S. cerevisiae rad18 mutant growth inhibition, stronger effect = higher value
Method in brief: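 Compounds are applied to a repair-deficient yeast strain, and growth is compared with that of vehicle-treated cultures to give percent inhibition.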

[16] = at 5.0 µM (retest, dose inferred, filed as 0.5)
[17] = at 50.0 µM (retest, dose inferred, filed as 5.0)

With `O=C(O)c1ccccc1C(=O)OC1CCc2ccccc2C1` (stereo unspecified) the growth inhibition ([1]; at 1.2 µM) was -3%, the growth inhibition ([1]; at 3.7 µM) was -2% and the growth inhibition ([1]; at 11.0 µM) was 0%. The growth inhibition ([1]; at 33.0 µM) was 18%, the growth inhibition ([1]; at 100.0 µM) was 46% and the growth inhibition ([2]; at 1.2 µM) was 0%. It also gave a growth inhibition ([2]; at 3.7 µM) of -4%, a growth inhibition ([2]; at 11.0 µM) of -1% and a growth inhibition ([2]; at 33.0 µM) of -8%. For the same compound, the growth inhibition ([2]; at 100.0 µM) was -12%, the growth inhibition ([3]; at 1.2 µM) was -4% and the growth inhibition ([3]; at 3.7 µM) was -6%. For the same compound, the growth inhibition ([3]; at 11.0 µM) was -10%, the growth inhibition ([3]; at 33.0 µM) was -1% and the growth inhibition ([3]; at 100.0 µM) was 5%. For the same compound, the growth inhibition ([4]; at 1.2 µM) was -1%, the growth inhibition ([4]; at 3.7 µM) was 0% and the growth inhibition [4, 16] was -12%. It also gave a growth inhibition ([4]; at 11.0 µM) of 1%, a growth inhibition ([4]; at 33.0 µM) of 14% and a growth inhibition [4, 17] of 17%. The growth inhibition ([4]; at 50.0 µM) was 26.4%, the growth inhibition ([4]; at 100.0 µM) was 39% and the growth inhibition ([5]; at 1.2 µM) was -6%. For the same compound, the growth inhibition ([5]; at 3.7 µM) was -9%, the growth inhibition [5, 16] was -20% and the growth inhibition ([5]; at 11.0 µM) was -11%. The growth inhibition ([5]; at 33.0 µM) was 13%, the growth inhibition [5, 17] was 26% and the growth inhibition ([5]; at 50.0 µM) was 50.1%. It also gave a growth inhibition ([5]; at 100.0 µM) of 36%, a growth inhibition ([6]; at 1.2 µM) of -5% and a growth inhibition ([6]; at 3.7 µM) of -7%. The growth inhibition ([6]; at 11.0 µM) was -7%, the growth inhibition ([6]; at 33.0 µM) was 11% and the growth inhibition ([6]; at 100.0 µM) was 52%. For the same compound, the growth inhibition [7, 16] was 1%, the growth inhibition [7, 17] was 45% and the growth inhibition ([7]; at 50.0 µM) was 50.4%. It also gave a growth inhibition ([8]; at 1.2 µM) of -10%, a growth inhibition ([8]; at 3.7 µM) of -14% and a growth inhibition ([8]; at 11.0 µM) of -11%. The growth inhibition ([8]; at 33.0 µM) was 39%, the growth inhibition ([8]; at 100.0 µM) was 62% and the growth inhibition [9, 16] was -74%. For the same compound, the growth inhibition [9, 17] was -12%, the growth inhibition ([9]; at 50.0 µM) was 58% and the growth inhibition ([10]; at 1.2 µM) was -9%. The growth inhibition ([10]; at 3.7 µM) was -10%, the growth inhibition [10, 16] was -1% and the growth inhibition ([10]; at 11.0 µM) was -9%. It also gave a growth inhibition ([10]; at 33.0 µM) of 17%, a growth inhibition [10, 17] of 33% and a growth inhibition ([10]; at 50.0 µM) of 55.8%. For the same compound, the growth inhibition ([10]; at 100.0 µM) was 53%, the growth inhibition ([11]; at 1.2 µM) was -4% and the growth inhibition ([11]; at 3.7 µM) was -6%. The growth inhibition ([11]; at 11.0 µM) was -9%, the growth inhibition ([11]; at 33.0 µM) was -2% and the growth inhibition ([11]; at 100.0 µM) was 25%. For the same compound, the growth inhibition ([12]; at 1.2 µM) was -5%, the growth inhibition ([12]; at 3.7 µM) was -9% and the growth inhibition ([12]; at 11.0 µM) was -6%. The growth inhibition ([12]; at 33.0 µM) was 14%, the growth inhibition ([12]; at 100.0 µM) was 42% and the growth inhibition ([13]; at 1.2 µM) was -4%. For the same compound, the growth inhibition ([13]; at 3.7 µM) was -4%, the growth inhibition ([13]; at 11.0 µM) was -3% and the growth inhibition ([13]; at 33.0 µM) was 14%. For the same compound, the growth inhibition ([13]; at 100.0 µM) was 45%, the growth inhibition [14, 16] was -4% and the growth inhibition [14, 17] was 33%. It also gave a growth inhibition ([14]; at 50.0 µM) of 22.7%, a growth inhibition ([15]; at 1.2 µM) of -2% and a growth inhibition ([15]; at 3.7 µM) of -1%. For the same compound, the growth inhibition ([15]; at 11.0 µM) was -1%, the growth inhibition ([15]; at 33.0 µM) was 6% and the growth inhibition ([15]; at 100.0 µM) was 31%.
`O=C(NNc1ccccc1)C(CCCCNS(=O)(=O)Cc1ccccc1)NS(=O)(=O)Cc1ccccc1` (stereo unspecified) gave a growth inhibition ([1]; at 1.2 µM) of 3%, a growth inhibition ([1]; at 3.7 µM) of 9% and a growth inhibition ([1]; at 11.0 µM) of 29%. For the same compound, the growth inhibition ([1]; at 33.0 µM) was 46%, the growth inhibition ([1]; at 100.0 µM) was 72% (active) and the growth inhibition ([2]; at 1.2 µM) was 3%. It also gave a growth inhibition ([2]; at 3.7 µM) of 10%, a growth inhibition ([2]; at 11.0 µM) of 25% and a growth inhibition ([2]; at 33.0 µM) of 55%. For the same compound, the growth inhibition ([2]; at 100.0 µM) was 68%, the growth inhibition ([3]; at 1.2 µM) was 0% and the growth inhibition ([3]; at 3.7 µM) was 11%. For the same compound, the growth inhibition ([3]; at 11.0 µM) was 13%, the growth inhibition ([3]; at 33.0 µM) was 18% and the growth inhibition ([3]; at 100.0 µM) was 18%. The growth inhibition ([4]; at 1.2 µM) was 5%, the growth inhibition ([4]; at 3.7 µM) was 10% and the growth inhibition [4, 16] was 18%. For the same compound, the growth inhibition ([4]; at 11.0 µM) was 36%, the growth inhibition ([4]; at 33.0 µM) was 56% and the growth inhibition [4, 17] was 53%. For the same compound, the growth inhibition ([4]; at 50.0 µM) was 51.2%, the growth inhibition ([4]; at 100.0 µM) was 85% (active) and the growth inhibition ([5]; at 1.2 µM) was -2%. For the same compound, the growth inhibition ([5]; at 3.7 µM) was 8%, the growth inhibition [5, 16] was 5% and the growth inhibition ([5]; at 11.0 µM) was 25%. For the same compound, the growth inhibition ([5]; at 33.0 µM) was 48%, the growth inhibition [5, 17] was 34% and the growth inhibition ([5]; at 50.0 µM) was 26.4%. The growth inhibition ([5]; at 100.0 µM) was 39%, the growth inhibition ([6]; at 1.2 µM) was 0% and the growth inhibition ([6]; at 3.7 µM) was 1%. The growth inhibition ([6]; at 11.0 µM) was 3%, the growth inhibition ([6]; at 33.0 µM) was 13% and the growth inhibition ([6]; at 100.0 µM) was 18%. The growth inhibition [7, 16] was 10%, the growth inhibition [7, 17] was 54% and the growth inhibition ([7]; at 50.0 µM) was 51.5%. The growth inhibition ([8]; at 1.2 µM) was 1%, the growth inhibition ([8]; at 3.7 µM) was 6% and the growth inhibition ([8]; at 11.0 µM) was 31%. It also gave a growth inhibition ([8]; at 33.0 µM) of 51%, a growth inhibition ([8]; at 100.0 µM) of 44% and a growth inhibition [9, 16] of 5%. The growth inhibition [9, 17] was 46%, the growth inhibition ([9]; at 50.0 µM) was 14.8% and the growth inhibition ([10]; at 1.2 µM) was 1%. The growth inhibition ([10]; at 3.7 µM) was 3%, the growth inhibition [10, 16] was 11% and the growth inhibition ([10]; at 11.0 µM) was 44%. For the same compound, the growth inhibition ([10]; at 33.0 µM) was 87% (active), the growth inhibition [10, 17] was 86% (active) and the growth inhibition ([10]; at 50.0 µM) was 53.6%. For the same compound, the growth inhibition ([10]; at 100.0 µM) was 47%, the growth inhibition ([11]; at 1.2 µM) was 2% and the growth inhibition ([11]; at 3.7 µM) was 6%. The growth inhibition ([11]; at 11.0 µM) was 22%, the growth inhibition ([11]; at 33.0 µM) was 28% and the growth inhibition ([11]; at 100.0 µM) was 51%. It also gave a growth inhibition ([12]; at 1.2 µM) of 1%, a growth inhibition ([12]; at 3.7 µM) of 1% and a growth inhibition ([12]; at 11.0 µM) of 11%. It also gave a growth inhibition ([12]; at 33.0 µM) of 32%, a growth inhibition ([12]; at 100.0 µM) of 44% and a growth inhibition [14, 16] of 14%. For the same compound, the growth inhibition [14, 17] was 56%, the growth inhibition ([14]; at 50.0 µM) was 75.2% (active) and the growth inhibition ([15]; at 1.2 µM) was 2%. The growth inhibition ([15]; at 3.7 µM) was 19%, the growth inhibition ([15]; at 11.0 µM) was 62% and the growth inhibition ([15]; at 33.0 µM) was 90% (active). The growth inhibition ([15]; at 100.0 µM) was 50%.
